The campaign covered roughly 2,400 compounds. About 580 (24%) were called active. Only a sample is shown. A number with no mark means an inactive call.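 Rule for the calls: active = activity change at or above the mean plus 3 SD of buffer wells without dofetilide, per plate; inactive = the rest.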

For this experiment, the target named is Potassium voltage-gated channel subfamily KQT member 2 (Rattus norvegicus) (UniProt O88943). The experiment in a line: rat KCNQ2 channel activation by compounds alone, confirmation, counter-screen for hERG block protector project, cell-based, CHO, FluxOR thallium flux (AID 1942).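 Note: normalized value minus buffer-control mean plus three SD of buffer wells.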 Particulars: CHO-KCNQ2 cells, FluxOR thallium flux fluorescence; at 10 µM; hits give high values.
Potassium voltage-gated channel subfamily KQT member 2 (Rattus norvegicus), sequence (O88943 whole entry, looked up): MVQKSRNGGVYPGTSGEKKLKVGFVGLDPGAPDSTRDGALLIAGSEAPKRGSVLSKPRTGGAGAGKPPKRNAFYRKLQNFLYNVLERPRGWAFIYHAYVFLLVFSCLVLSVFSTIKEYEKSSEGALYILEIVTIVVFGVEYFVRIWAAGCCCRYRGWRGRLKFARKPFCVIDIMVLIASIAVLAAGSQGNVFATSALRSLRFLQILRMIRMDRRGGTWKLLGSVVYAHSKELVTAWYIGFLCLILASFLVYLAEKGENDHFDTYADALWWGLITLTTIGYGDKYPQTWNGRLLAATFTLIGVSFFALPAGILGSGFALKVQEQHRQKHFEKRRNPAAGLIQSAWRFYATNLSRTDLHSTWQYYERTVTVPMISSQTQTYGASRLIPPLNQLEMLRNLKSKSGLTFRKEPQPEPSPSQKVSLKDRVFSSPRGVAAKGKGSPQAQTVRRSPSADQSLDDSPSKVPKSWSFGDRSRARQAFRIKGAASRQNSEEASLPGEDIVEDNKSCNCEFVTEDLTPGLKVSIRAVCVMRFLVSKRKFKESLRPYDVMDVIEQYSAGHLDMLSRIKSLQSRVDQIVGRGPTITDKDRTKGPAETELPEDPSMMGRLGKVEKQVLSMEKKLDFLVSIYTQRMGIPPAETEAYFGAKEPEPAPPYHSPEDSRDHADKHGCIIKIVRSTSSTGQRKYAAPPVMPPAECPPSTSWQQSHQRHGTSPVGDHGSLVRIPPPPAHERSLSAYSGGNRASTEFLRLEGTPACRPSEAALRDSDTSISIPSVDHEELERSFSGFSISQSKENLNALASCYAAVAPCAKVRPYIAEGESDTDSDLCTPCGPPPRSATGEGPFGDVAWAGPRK
Turning to `CCOc1cccc(Nc2cc3n(c(=O)n2)CCc2cc(OC)c(OC)cc2-3)c1`, the activity change, less the hit threshold is -19.8%.
As for `O=C(/C=C/c1ccccc1Cl)c1ccccc(=O)c1O`, the activity change, less the hit threshold is 30.9% (active).
As for `CCOc1ccc(-c2c(=O)n(O)c3ccccc3[n+]2[O-])cc1`, the figure is 52% (active); as for `COc1cccc(C(=O)NNC(=O)C(=O)Nc2cccc3ccccc23)c1`, 59.7% (active); as for `COc1ccc(C(=O)N2CCN(Cc3ccc4c(c3)OCO4)CC2)cc1[N+](=O)[O-]`, -19.3%.
In the case of `O=C(NC(=S)Nc1nc(-c2cccc([N+](=O)[O-])c2)cs1)c1ccccc1Cl`, the activity change, less the hit threshold was -10.8%.
With `Cc1ccc(C(=O)NC(=S)N(C)Cc2ccccc2)cc1`, the activity change, less the hit threshold is 7.1% (active).
To `Cc1noc(C)c1COc1cccc(C(=O)NCc2cccc(Cl)c2)c1` belongs -21.4%.
For `COc1cc(Cl)c(C)cc1NC(=O)CSc1sc2c(O)cc(=O)[nH]c2c1C#N`, the activity change, less the hit threshold is -11.4%.
`Cc1ccccc1NC(=O)CC1S/C(=N/c2nccs2)N(C)C1=O` (configuration not stated): the activity change, less the hit threshold is -17.1%.
Turning to `CCN1C(=O)/C(=C/N2CCc3ccccc32)SC1=S`, the activity change, less the hit threshold is -17.3%.
As for `O=C(COc1ccccc1Cl)NC(=S)Nc1ccccc1N1CCCC1`, the figure is -15.7%; as for `Cc1snnc1C(=O)NC(=S)Nc1ccccc1`, 30.3% (active); as for `Cc1ccc(NC(=O)CSc2nnc(-c3cccnc3)n2-c2ccc(C)cc2)cc1`, -17.2%.
Turning to `Cc1ccc(C(C#N)c2ccc3c(C(F)(F)F)cc(C(F)(F)F)nc3n2)cc1` (configuration not stated), the activity change, less the hit threshold was -5.9%.
Turning to `COC(=O)c1sccc1NC(=O)CSc1ccccc1NS(=O)(=O)c1cc(Cl)ccc1Cl`, the activity change, less the hit threshold was -17%.
Consider `COc1cccc(C2C3=C(N=c4s/c(=C\c5ccc(OCC(=O)O)cc5)c(=O)n42)c2ccccc2CC3)c1` (configuration not stated), for which the activity change, less the hit threshold is -38.5%.
Take `O=C(Nc1ccc(NC(=O)C2CC2)nc1)c1cccs1`: the activity change, less the hit threshold was -16.2%.
As for `COc1ccccc1C(=O)NNC(=S)NC(=O)c1sc2ccccc2c1Cl`, the activity change, less the hit threshold was 19.7% (active).
As for `COc1cccc(CCNS(=O)(=O)CCNC(=O)c2cccc(OC)c2)c1`, the figure is -13.6%; as for `Cc1ccc(OCCC(=O)OC(C)C(=O)NC2CC2)cc1` (configuration not stated), -9%; as for `CCOc1ccc(N(CC)C(=O)COc2cc(=O)n(C)c3ccccc23)cc1`, -27%.
Turning to `Cc1c(C#N)c(O)[nH]c(=O)c1N=Nc1ccc(Br)cc1C(=O)O`, the activity change, less the hit threshold is -13.8%.
Take `O=C(O)Cc1cc(I)c(Oc2ccc(O)c(I)c2)c(I)c1`: the activity change, less the hit threshold was 93.7% (active).
To `CC(NC(=S)NC1CCCCC1)c1ccccc1` (configuration not stated) belongs 6.9% (active).
`Nc1cccc2c1C(=O)N(CC(=O)NC13CC4CC(CC(C4)C1)C3)C2=O`: the activity change, less the hit threshold was -18.4%.
To `O=C(NNC(=O)c1ccc(Cl)cc1Cl)c1cnccn1` belongs -19.5%.
To `O=c1[nH]c(N2CCN(c3ccccc3)CC2)nc2c1CCCC2` belongs -11.1%; to `CCCCn1nc(NC(=O)COC)c2cc3ccc(C)cc3nc21`, -8.8%; to `S=c1[nH]nc(CSc2nc3ccccc3s2)n1C1CCCCC1`, -2.2%.
Consider `O=C(Cc1ccccc1)Nn1c(-c2ccccc2)nc2ccccc2c1=O`, for which the activity change, less the hit threshold was 29.9% (active).
As to `CC(C)C(=O)Nc1cccc(C(=O)Nc2ccccc2C(=O)O)c1`, the activity change, less the hit threshold was -17.8%.
For `Cn1c(=O)c2sccc2n(Cc2cccc(Br)c2)c1=O`, the activity change, less the hit threshold is -20.7%.
To `O=C1c2cccc3cccc(c23)C(=O)C1(O)O` belongs -5.4%; to `CCN1C(=O)c2cccc3c(S(=O)(=O)NCC4CCCO4)ccc1c23` (configuration not stated), -21.6%; to `O=C(O)Cn1cc(CN2CCOCC2)c2ccccc21`, -20.4%.
For the molecule `NC(=O)c1cccnc1Nc1cccc([N+](=O)[O-])c1`, the activity change, less the hit threshold is -14.1%.
On to `COC(=O)C1=C(C)N(CC2CCCO2)C(=O)/C1=C\c1ccc(O)cc1` (configuration not stated), for which the activity change, less the hit threshold is -0.1%.
For the molecule `CSc1nc(=S)cc(C)[nH]1`, the activity change, less the hit threshold is -1.9%.
For `S=C(N/N=C/c1ccccc1Cl)Nc1cccc(Cl)c1Cl`, the activity change, less the hit threshold is 8.6% (active).
Turning to `COc1ccc(-c2ccc3c(N)c(C(=O)c4ccc(OC)c(OC)c4)sc3n2)cc1`, the activity change, less the hit threshold is -11.8%.
`C=CCN(CC=C)C(=S)NC(=O)c1ccc(OC)cc1`: the activity change, less the hit threshold was 10.1% (active).
As for `CC(=O)c1c(N2CCCC2)[nH]c(-c2ccccc2)nc1=S`, the activity change, less the hit threshold was -6%.
For the molecule `CC(C)(C)c1ccc(C(=O)CC(=O)c2cc(Cl)ccc2O)cc1`, the activity change, less the hit threshold is -11.6%.
Turning to `Cc1cccc(C(=O)NNC(=S)NC(=O)c2ccccc2)c1`, the activity change, less the hit threshold is -4.5%.
Take `CCCN1CCN(CCCNC(=O)Cn2nc(C)n3c(cc4cc(OC)ccc43)c2=O)CC1`: the activity change, less the hit threshold was -25.2%.
Take `Cc1ccc(C(=O)CC(=O)c2ccc(C)cc2O)cc1`: the activity change, less the hit threshold is -9.3%.
To `CN1N=C(C(=O)N2CCc3c([nH]c4ccccc34)C2c2c(F)cccc2Cl)CCC1=O` (configuration not stated) belongs -22.4%.
Turning to `S=c1nc(-c2ccccc2)[nH]n1-c1ccccc1`, the activity change, less the hit threshold is 51.8% (active).
To `CCc1ccccc1NC(=O)CC1CS(=O)(=O)CC1CC(=O)Nc1ccccc1CC` (configuration not stated) belongs -17%.
Turning to `CC(=O)C1C(=O)c2c(cccc2[N+](=O)[O-])C1=Nc1ccccc1C` (configuration not stated), the activity change, less the hit threshold is -21.7%.
As for `CC(C)c1cccc(C(C)C)c1NC(=O)COC(=O)[C@H](C)NC(N)=O`, the activity change, less the hit threshold was -17.5%.
`Cc1[nH]c(=S)sc1Cc1ccc(Cl)c(Cl)c1`: the activity change, less the hit threshold was -16%.
In the case of `CC(C)(C)OC(=O)NCCCC(CCCNC(=O)OC(C)(C)C)C(=O)O`, the activity change, less the hit threshold was -22.6%.
Turning to `Cn1c(=S)[nH]c2scc(-c3cccs3)c2c1=O`, the activity change, less the hit threshold is 70.4% (active).
With `CCc1cc(=O)[nH]c(SCc2ccc(C)cc2)n1`, the activity change, less the hit threshold was -15.8%.
Regarding `Cc1cc(C)cc(-n2ncc3c2CCCC3NC(=O)c2csnn2)c1` (configuration not stated), the activity change, less the hit threshold was -28.6%.
Consider `COc1cc(/C=C2/OC(=O)c3cc([N+](=O)[O-])ccc32)cc(OC)c1OC`, for which the activity change, less the hit threshold was -15.4%.
`CC(NC(=O)c1ccc(Br)cc1)c1ccc2c(c1)CCCC2` (configuration not stated): the activity change, less the hit threshold was 33.3% (active).
As to `Cc1cc(C)c(NC(=O)C2CC3CCC2C3)c(C)c1` (configuration not stated), the activity change, less the hit threshold was 75.9% (active).
For the molecule `CCOc1ccccc1C(=O)NC1CC2CCCC(C1)N2Cc1nnnn1Cc1ccco1` (configuration not stated), the activity change, less the hit threshold was -26.4%.
Take `Cc1cc(NC(=O)CSc2nc(C3CC3)nc3sc(C)c(C)c23)no1`: the activity change, less the hit threshold was 19.9% (active).
In the case of `Cc1cc(C(=O)NNC(=O)c2cccs2)nn1C(C)(C)C`, the activity change, less the hit threshold is -14.9%.
Regarding `O=C(NCc1ccco1)C1CCN(C(=O)Cc2ccccc2)CC1`, the activity change, less the hit threshold is -17.3%.
On to `COc1cc(NC(=O)c2ccccc2)c(OC)cc1NC(=O)Cc1ccc(Br)cc1`, for which the activity change, less the hit threshold is 12.3% (active).
As to `Cc1ccc(CNS(=O)(=O)c2cc3c4c(c2)CCN4C(=O)CC3)cc1`, the activity change, less the hit threshold was -11.7%.
To `O=C(O)CCCn1cc(NC(=O)COc2ccc(F)cc2)cn1` belongs -25.3%; to `COc1ccc(S(=O)(=O)Nc2ccc(Cl)cn2)c(C)c1C`, -12.1%.
Take `COc1ccc(-n2nc(C(=O)NCC(=O)NCc3ccc(F)cc3)c3ccccc3c2=O)cc1OC`: the activity change, less the hit threshold is -10.3%.
Turning to `O=C(CSc1nnc(SCc2ccccc2)s1)N/N=C/c1ccc(Cl)cc1Cl`, the activity change, less the hit threshold was -22.9%.
For the molecule `Cc1nc(NC(=S)NC(=O)COc2ccc(Cl)cc2)ccc1Br`, the activity change, less the hit threshold was -19.1%.
Take `CC(=O)Nc1ccccc1NC(=O)C/C(C)=N/NC(=O)c1ccc([N+](=O)[O-])c(Cl)c1`: the activity change, less the hit threshold is -19%.
As for `O=C(Nc1ccccc1)OCCCCCOC(=O)Nc1ccccc1`, the figure is -18.2%; as for `COc1cccc2sc(Nc3nc(-c4ccccn4)cs3)nc12`, 20.3% (active).
On to `CSc1nc(-c2ccco2)cc(C(F)(F)F)c1C#N`, for which the activity change, less the hit threshold was -9.1%.
To `COC(=O)c1ccc(Oc2ccc(S(=O)(=O)N3CCCCC3)cc2N)cc1` belongs -21%.
Regarding `CCOC(=O)c1sc2ncnc(NCC(c3cccs3)N(C)C)c2c1C` (configuration not stated), the activity change, less the hit threshold is 39.2% (active).
Turning to `CC(C)OC(=O)CSc1nnc(C2CCCCC2)n1N`, the activity change, less the hit threshold was -21.8%.
For the molecule `CNc1nc(N)nc(OC(C(F)(F)F)C(F)(F)F)n1`, the activity change, less the hit threshold is -11%.
As to `Cc1ccc(-n2ncc3c(SCC(=O)NNC(=O)c4ccco4)ncnc32)cc1`, the activity change, less the hit threshold was 4.4% (active).
`Cc1c(C(=O)N/N=C/c2ccccn2)nnn1-c1nonc1N`: the activity change, less the hit threshold is -9.3%.
For the molecule `COc1ccccc1NC(=O)C1CCCN1C(=O)Nc1ccc(F)cc1` (configuration not stated), the activity change, less the hit threshold is -19.8%.
Regarding `COc1cc(C(=S)N2CCOCC2)ccc1OC(=O)c1ccc([N+](=O)[O-])cc1[N+](=O)[O-]`, the activity change, less the hit threshold is -27.5%.
As to `O=C(N/N=C1/C(=O)c2cccc3cccc1c23)c1ccc(Cl)cc1`, the activity change, less the hit threshold is 73.4% (active).
On to `O=c1c2cc(Br)ccc2nc(-c2cccc(C(F)(F)F)c2)n1O`, for which the activity change, less the hit threshold was 126% (active).
Consider `Cc1sc2nc(C(C)C)nc(SCC(=O)NCc3ccco3)c2c1C`, for which the activity change, less the hit threshold is 10.5% (active).
As for `Cc1ccc(C(=O)CC(=O)COc2ccc(Cl)cc2C)cc1`, the figure is -1.4%; as for `Cc1cc([N+](=O)[O-])ccc1-c1ccc(C2Nc3ccccc3C(=O)N2O)o1` (configuration not stated), -3.8%; as for `CN1CCN(S(=O)(=O)c2cccc(S(=O)(=O)c3ccc(Cl)cc3)c2)CC1`, -17.8%.
With `CCC(C)n1c(=S)[nH]c2ccccc2c1=O` (configuration not stated), the activity change, less the hit threshold was 25% (active).
As to `CCOC(=O)c1c(NC(=S)NC)sc2c1CC(C)(C)SC2`, the activity change, less the hit threshold is 97.7% (active).
As to `O=C(CSCc1cnn(-c2ccccc2)c1-n1cccc1)NCc1cccnc1`, the activity change, less the hit threshold is -9%.
Regarding `Cc1cc([N+](=O)[O-])c(C)cc1-c1ccc(/C=N/NC(=O)Cn2nnnc2N)o1`, the activity change, less the hit threshold was -10%.
Take `O=C(c1ccco1)N(c1ccccn1)c1ccccn1`: the activity change, less the hit threshold was -21.4%.
Take `O=C1CCN(S(=O)(=O)c2ccc(Cl)cc2)CCN1`: the activity change, less the hit threshold is -21.6%.
With `CC(C)=CC(=O)OCC(=O)Nc1ccc(SC(F)F)cc1`, the activity change, less the hit threshold was -15.7%.
With `CSc1nc(C)c(Cc2ccccc2)c(=O)[nH]1`, the activity change, less the hit threshold is -18.7%.
